Experimental findings from ChEMBL document CHEMBL1157539, “Thousands of chemical starting points for antimalarial lead identification” (Nature, 2010) are described below.

Broadly, the Inhibition is the change of the read-out against control, counted positive when it falls. A low value points to a weak effect.

What all share (assay type): functional
In assay [1] the test system is Plasmodium falciparum. Put plainly: GSK_TCMDC: Inhibition of Plasmodium falciparum 3D7 in whole red blood cells, using parasite LDH activity as an index of growth. Test compounds present at 2uM.
Assay [2] relates to Plasmodium falciparum. Put plainly: GSK_TCMDC: Inhibition of Plasmodium falciparum Dd2 in whole red blood cells, using parasite LDH activity as an index of growth. Test compounds present at 2uM.
Another assay has as its system HepG2. Put plainly: GSK_TCMDC: Percent inhibition of human HepG2 cell line. Test compounds present at 10uM.

For the molecule `O=C(CCCCCNC(=O)c1ccc(O)c(-c2ccc(Cl)c(Cl)c2)c1)NCCN1CCCCC1`, the Inhibition in the assay with Plasmodium falciparum [1] stood at 93%; in the assay on Plasmodium falciparum [2] it was 1%; with HepG2, 0%.

As to `CC(C)(C)C1CC(=O)CC2C(=O)N(C3CCCCC3)C(=O)C21` (configuration not stated), the Inhibition was determined as 97% in the assay on Plasmodium falciparum [1], 27% in the assay on Plasmodium falciparum [2] and 0% in the assay with HepG2.

Regarding `CCC[C@@H]([C@@H](CC1CCCCC1)C(=O)N[C@H](C(=O)Nc1nccs1)C(C)(C)SC)N(O)C=O`, the Inhibition worked out at 97% with Plasmodium falciparum [1], 98% with Plasmodium falciparum [2] and 51% in the assay on HepG2.

Regarding `COc1cc(Cc2cnc(N)nc2N)cc(OCCn2ccccc2=O)c1OC`, the Inhibition in the assay with Plasmodium falciparum [1] is 97%; with Plasmodium falciparum [2], 0%; in the assay on HepG2, 4%.
